Records with an inconclusive call do not appear. Where a call stands in place of a potency, no number is given. Unmarked numbers belong to inactive results. The source made the active and inactive calls. Calls come from the whole dose curve; as a rule, active = well fitted inhibition curve with a large enough effect; inconclusive = small, poorly fitted or top-dose-only effect; inactive = flat fitted curve, though single readings scatter. *1 amine or outer side, *2 acyl side, *3 side chain or, on linkers, in order; H or OH if unused. Where a SMILES comes first, the peptide text is derived from it. Bridges are numbered along the chain shown (N, C = ends). [ ]: non-standard residue; d: D form. The star is where a group is joined. ξ: configuration not given here. X10 = NC1=NCCC(C(N[*:1])C(=O)[*:2])N1; ΔAla(3-NHCONH2) = NC(=O)NC=C(N)C(=O)O; ξβ3hOrn = NCCCC(N)CC(=O)*; Dap = NC[CH](N)C(=O)O
Each molecule was assayed on Zika virus NS2B-NS3 protease (assay: Primary screen GU AMC qHTS for Zika virus inhibitors (AID 1347154; note: nearly all actives have a fitted effect of over 70% in size)). Settings: Zika NS2B-NS3 unlinked protease, AMC fluorogenic substrate; series mostly up to 54.1 µM.
Outline: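 Unlinked Zika NS2B hydrophilic domain–NS3 protease complex at 25 nM in 10 mM Tris-HCl pH 8.0, 0.01% Tween 20, with an AMC peptide substrate. Fluorescence change (340/450 nm) over 15 min at room temperature, normalized to controls, fitted to 4-parameter Hill.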
With `O=C(O)C1CCC1` the Potency was “inactive”.
`Cn1cc(S(C)=O)c(=O)c2ccc(F)cc21` (centres undefined) was tested, and the Potency was “inactive”.
`COc1cc(S(N)(=O)=O)cc(C(=O)O)c1OC` was tested, and the Potency was “inactive”.
In the case of `Nc1nnnn1-c1ccccc1`, the Potency is reported as “inactive”.
In the case of `C/C(=N\O)[C@@H](C)NCC(C)(C)CN[C@H](C)/C(C)=N/O`, the Potency is reported as “inactive”.
With `COC(=O)/C=C(/C)N` the Potency was “inactive”.
`[O-][n+]1cccc(/C(Cl)=N/OC[C@@H](O)CN2CCCCC2)c1` was tested, and the Potency was “inactive”.
For `Fc1ccc(C(c2ccc(F)cc2)N2CCNCC2)cc1`, the Potency was “inactive”.
For `CC(=O)c1ccc(O)c(C(N)=O)c1`, the Potency was “inactive”.
In the case of `CC(CC1c2ccccc2CCc2ccccc21)CN(C)C` (centres undefined), the Potency is reported as “inactive”.
`OC1(c2ccc(Cl)cc2)CCNCC1` was tested, and the Potency was “inactive”.
In the case of `CCOC(=O)Oc1ccc(CCNC(=O)[C@H](CCSC)NC(C)=O)cc1OC(=O)OCC`, the Potency is reported as “inactive”.
In the case of `CCOc1ncc(F)c(=O)[nH]1`, the Potency is reported as “inactive”.
In the case of `CC(=O)/C=C/C=C1/C2CCC(C2)C1(C)C` (centres undefined), the Potency is reported as “inactive”.
With `CC(C)(C)C1CCC(CC2=C(O)c3ccccc3C(=O)C2=O)CC1` (centres undefined) the Potency was “inactive”.
`O=C(O)[C@H](O)[C@@H](O)[C@H](O[C@@H]1O[C@H](CO)[C@H](O)[C@H](O)[C@H]1O)[C@H](O)CO` was tested, and the Potency was “inactive”.
With `CN(C)CCCOC1(Cc2ccccc2)CCCCCC1` the Potency was “inactive”.
In the case of `Cc1ccccc1C(=O)N1CC/C(=N\OS(=O)(=O)O)c2ccc(Cl)cc21`, the Potency is reported as “inactive”.
With `Oc1ccc(CCNCCCCCCNCCc2ccccc2)cc1O` the Potency was “inactive”.
For `CCCCCC1Nc2cc(C(F)(F)F)c(S(N)(=O)=O)cc2S(=O)(=O)N1` (centres undefined), the Potency was “inactive”.
In the case of `CCN1CCCC1CN` (centres undefined), the Potency is reported as “inactive”.
For `O=C(O)c1cn(C2CC2)c2cc(Cl)c(F)cc2c1=O`, the Potency was “inactive”.
For `C[C@@H]1CCC[C@H](C)N1CCCC(O)(c1ccccc1)c1ccccn1` (some centres undefined), the Potency was “inactive”.
In the case of `CC(C)=CCNc1ncnc2c1ncn2[C@@H]1O[C@H](CO)[C@@H](O)[C@H]1O`, the Potency is reported as “inactive”.
In the case of `Nc1ccc(C(=O)N2CC3CC(CN(Cc4ccccc4)C3)C2)cc1`, the Potency is reported as “inactive”.
`NCCCC(N)CC(=O)NCC1NC(=O)C(CO)NC(=O)C(N)CNC(=O)C(C2CCN=C(N)N2)NC(=O)C(=CNC(N)=O)NC1=O` (stereo not drawn) (H-[Dap]S[Dap](ξβ3hOrn)[ΔAla(3-NHCONH2)][X10]; lactam 1-C; configuration not given here) was tested, and the activity change, negative = inhibition was -2.82% [at 0.59 µM].
With `Cc1ncc(CO)c(CO)c1O` the Potency was “inactive”.
`Cc1nc2n(c(=O)c1CCN1CCC(C(=O)c3ccc(F)cc3)CC1)CCS2` was tested, and the Potency was “inactive”.
With `OCc1c[nH]c2ccccc12` the Potency was “inactive”.
`O=P(O)(O)OCC(O)CO` (centres undefined) was tested, and the Potency was “inactive”.
In the case of `CC(=O)O[C@H]1CC[C@@]2(C)C(=CC[C@@H]3[C@@H]2CC[C@]2(C)C(C(C)=O)=CC[C@@H]32)C1`, the Potency is reported as “inactive”.
For `Cc1ccc(/C=N/n2c(-c3ccccc3)csc2=S)cc1`, the Potency was “inactive”.
For `O=C1CCCc2c(O)cccc21`, the Potency was “inactive”.
`OC(CCCN1CCCCC1)(c1ccccc1)c1ccccc1` was tested, and the Potency was “inactive”.
In the case of `NC(=O)COCCN1CCN(C(c2ccccc2)c2ccc(Cl)cc2)CC1` (centres undefined), the Potency is reported as “inactive”.
With `Nc1cc(C(F)(F)F)ccc1S` the Potency was “inactive”.
In the case of `CC[C@@H]([C@H](C)O)n1ncn(-c2ccc(N3CCN(c4ccc(OC[C@@H]5CO[C@@](Cn6cncn6)(c6ccc(F)cc6F)C5)cc4)CC3)cc2)c1=O`, the Potency is reported as “inactive”.
In the case of `Cc1oc(=O)oc1COC(=O)[C@@H]1N2C(=O)[C@@H](NC(=O)[C@H](N)c3ccccc3)[C@H]2SC1(C)C`, the Potency is reported as “inactive”.
With `CNC(=O)c1cnn(-c2nc(N)c3ncn([C@@H]4O[C@H](CO)[C@@H](O)[C@H]4O)c3n2)c1` the Potency was “inactive”.

Reference: PubChem BioAssay (NCATS)
